For some of these results: Potency and affinity values are given separately. Records with an inconclusive call do not appear. Some of the results follow. Entries that show only a call come without a potency. Activity calls are given as the source filed them.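 How the source made its calls, unless noted: active means falling signal with fitted half-maximal potency no higher than twice the top valid tested dose; inconclusive means poor fit quality, or flat fit spanning -70% to -30%; inactive means potency over limit, rising signal, or flat fit inside 30%.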
Assays:
[1] = Cryptococcus neoformans growth inhibition, dose response, Alamar Blue, cherry-picks (AID 686998)
[2] = HepG2 cell cytotoxicity, dose response, cytotoxicity control, cherry-picks, set 2 (AID 687002;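 active means a dose-response fit showing signal loss, with half-maximal concentration no higher than twice the top tested dose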)
[3] = HeLa cell cytotoxicity, dose response, cytotoxicity control, ATP luminescence, cherry-pick samples (AID 687004;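 active means a fitted half-maximal concentration no higher than twice the top valid tested dose, with signal falling as cells die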)
[4] = inducers of Cryptococcus neoformans cell lysis, dose response, AK release luminescence, cherry-picks (AID 687000;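 active means fitted dose curve reaches 40% lysis signal rise at or below the highest valid concentration tested for that sample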;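 further: luminescent detection of adenylate kinase leaking from lysed yeast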)
[5] = A549 cell cytotoxicity, dose response, cytotoxicity control, plate reader, cherry-pick, antagonist series (AID 743412; call rule not given here)
[6] = HepG2 cell cytotoxicity, dose response, cytotoxicity control, plate reader, cherry-pick, antagonist series (AID 743416; call rule not given here)
[7] = biological target: Melanocortin receptor 4 (Homo sapiens) (UniProt P32245); assay: MC4R antagonists, dose response, counter-screen for LGR2 antagonist project, cell-based, plate reader, cherry pick (AID 743444; call rule not given here)
[8] = Ring1 mRNA increase in mouse ESCs, confirmation, esBAF inhibitor project, cell-based, mouse ESC, RT-qPCR, cherry-pick (AID 743176;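 active means Ring1 gene expression raised more than 2-fold over untreated cells in both replicates at either tested dose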;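 further: Ring1 transcript normalised to actin housekeeping signal by TaqMan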); details: mouse ESC E14, Ring1 mRNA RT-qPCR fold change, stronger effect = higher value
[9] = Fgf4 mRNA decrease in mouse ESCs, confirmation, esBAF inhibitor project, cell-based, mouse ESC, RT-qPCR, cherry-pick (AID 743177;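 active means Fgf4 expression under 0.8 fold of control in both repeat measurements at one or both tested doses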;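 further: Fgf4 transcript normalised to actin in duplex TaqMan qPCR; cells exposed to compound for 24 h before lysis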); details: mouse ESC E14, Fgf4 mRNA qPCR fold change, stronger effect = lower value
[10] = esBAF inhibition via Bmi1 de-repression, confirmation, cell-based, RT-qPCR, mouse ESC, single point, cherry-pick (AID 743180;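 active means Bmi1 expression fold change above 6 at either tested concentration, seen in replicate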); details: mouse ESC E14, Bmi1 mRNA qPCR fold, stronger effect = higher value
[11] = A549 cell cytotoxicity, cytotoxicity control, plate reader, single point, cherry-pick (AID 743188; call rule not given here); details: at 25 µM
[12] = HepG2 cell cytotoxicity, cytotoxicity control, plate reader, single point, cherry-pick (AID 743189; in the data active means activity change below about -50%); details: at 25 µM, stronger effect = lower value
[13] = HEK293 cell cytotoxicity, cytotoxicity control, plate reader, single point, cherry-pick (AID 743190; in the data active means activity change below about -38%, passing the limit was not always enough); details: at 25 µM

C[C@@H]1CN([C@@H](C)CO)C(=O)c2cc(NS(=O)(=O)c3cn(C)cn3)ccc2O[C@@H](C)CCCCO[C@@H]1CN(C)Cc1ccc(C(F)(F)F)cc1
outcome [1]: inactive
outcome [2]: inactive

S=C(Nc1ccc(Cl)cc1Cl)Nc1ccccc1Oc1ccccc1
outcome [1]: inactive
outcome [2]: inactive
outcome [3]: inactive

C[C@@H]1CN([C@H](C)CO)C(=O)c2cc(NC(=O)Nc3cccc4ccccc34)ccc2O[C@@H]1CN(C)C(=O)Nc1ccccc1
outcome [1]: inactive
outcome [4]: inactive
outcome [2]: inactive
outcome [5]: inactive
outcome [6]: inactive
outcome [7]: inactive

CCCC(C)(C)C(=O)N1CCC1(C)C(=O)Nc1ccc(C)cc1 (centres undefined)
outcome [1]: inactive
outcome [2]: inactive
outcome [3]: inactive

Cc1ccc(NC(=O)N2CCCC2C(=O)Nc2c(C)cc(C)cc2C)cc1 (centres undefined)
outcome [1]: inactive
outcome [2]: inactive
outcome [3]: inactive

COc1ccc(S(=O)(=O)N[C@H]2C=C[C@H](CC(=O)N3CCC(Cc4ccccc4)CC3)O[C@@H]2CO)cc1
outcome [1]: inactive
outcome [2]: inactive
outcome [3]: inactive

O=C(C[C@@H]1CC[C@H]2[C@@H](COC[C@H](O)CN2Cc2ccc(Oc3ccccc3)cc2)O1)Nc1nccs1
outcome [1]: inactive
outcome [2]: inactive

C[C@H]1CN([C@@H](C)CO)C(=O)Cc2cc(NS(C)(=O)=O)ccc2O[C@@H]1CN(C)Cc1ccc(Cl)c(Cl)c1
outcome [1]: inactive
outcome [2]: inactive
outcome [3]: inactive

O=C(NCCN1CCCCC1)[C@H]1N[C@H]2c3ccc(-c4ccncc4)c(=O)n3C[C@H]2[C@@H]1CO
outcome [1]: inactive
outcome [2]: inactive
outcome [3]: inactive

C[C@H]1CN([C@@H](C)CO)S(=O)(=O)c2ccc(Br)cc2O[C@@H]1CN(C)C(=O)CCN1CCCCC1
outcome [1]: inactive
outcome [2]: inactive
outcome [3]: inactive

Cc1cccc(-c2ccc([C@H]3[C@H](CO)N4CCCCN(C(=O)c5ccc6c(c5)OCO6)C[C@@H]34)cc2)c1
outcome [1]: inactive
outcome [2]: inactive
outcome [3]: inactive

C[C@@H]1CN([C@@H](C)CO)C(=O)c2cc(NC(=O)C3CC3)ccc2O[C@H]1CN(C)CC1CCCCC1
outcome [1]: inactive
outcome [2]: inactive
outcome [3]: inactive

COc1ccc(CN(C)C[C@H]2Oc3ccc(NC(=O)Nc4ccc(F)cc4)cc3CC(=O)N([C@@H](C)CO)C[C@@H]2C)cc1
outcome [1]: inactive
outcome [2]: inactive

CC(C)NC(=O)Nc1ccc2c(c1)C(=O)N([C@@H](C)CO)C[C@@H](C)[C@H](CN(C)C(=O)c1ccncc1)OCCCC[C@H](C)O2
outcome [1]: inactive
outcome [2]: inactive
outcome [3]: inactive

O=C(Nc1ccccc1N1CCOCC1)c1cccc([N+](=O)[O-])c1
outcome [1]: inactive
outcome [2]: inactive
outcome [3]: inactive

C[C@H]1CN([C@@H](C)CO)C(=O)c2cccc(NS(=O)(=O)c3ccc(Cl)cc3)c2O[C@@H]1CN(C)CC1CC1
outcome [1]: inactive
outcome [2]: inactive
outcome [3]: inactive

C[C@@H]1CN([C@@H](C)CO)C(=O)c2cc(NC(=O)Nc3ccccc3)ccc2O[C@@H]1CN(C)C(=O)Nc1cccc2ccccc12
outcome [1]: inactive
outcome [2]: inactive

COc1ccc(C2=Nc3ccccc3NC(=O)C2N(C(=O)c2cc3ccccc3[nH]2)c2ccccc2)cc1 (centres undefined)
outcome [1]: inactive
outcome [4]: inactive
outcome [2]: inactive
fold change ([8]; Ring1 fold increase, at 7 µM): 1.31
fold change ([8]; at 33 µM): 0.913 (inactive)
Fgf4 expression fold change ([9]; Fgf4 expression, at 7 µM): 1.01
Fgf4 expression fold change ([9]; at 33 µM): 0.976 (inactive)
fold change ([10]; Bmi1 de-repression, at 7 µM): 1.36
fold change ([10]; at 33 µM): 1.54 (inactive)
cell viability change % (negative = cytotoxic) [11]: 6.45% (inactive)
activity change, negative = inhibition [12]: -23.1% (inactive)
activity change, negative = inhibition [13]: -16.6% (inactive)

COc1cccc(S(=O)(=O)Nc2ccc3c(c2)[C@H]2C[C@H](CC(=O)N(C)C)O[C@@H](CO)[C@H]2O3)c1
outcome [1]: inactive
outcome [2]: inactive
outcome [3]: inactive

Cc1noc(C)c1S(=O)(=O)Nc1ccc2c(c1)C(=O)N([C@@H](C)CO)C[C@@H](C)[C@@H](CN(C)Cc1ccccc1)OCCCC[C@H](C)O2
outcome [1]: inactive
outcome [2]: inactive
outcome [3]: inactive

CO[C@@H]1CN(C)C(=O)c2cc(NS(=O)(=O)c3cccc(C)c3)ccc2OC[C@@H](C)NC[C@H]1C
outcome [1]: inactive
outcome [2]: inactive
outcome [3]: inactive

C[C@H](CO)N1C[C@H](C)[C@H](CN(C)Cc2ccc(-c3ccccc3)cc2)Oc2c(NC(=O)c3ccncc3)cccc2C1=O
outcome [1]: inactive
outcome [2]: inactive

Cc1cccc(C)c1NC(=O)CN(C)C(=O)C1CC1C (centres undefined)
outcome [1]: inactive
outcome [2]: inactive
outcome [3]: inactive

Cc1cccc(C)c1NC(=O)CN(C)C(=O)C1CCCCC1
outcome [1]: inactive
outcome [2]: inactive
outcome [3]: inactive
